VACV Venus inh: qHTS for Stage-Specific Inhibitors of Vaccinia Orthopoxvirus: Venus Reporter Primary qHTS; Vaccinia virus Venus reporter expression, fluorescence; hit rate 0.46% among 330,000; AID 720580, 2013; Potency, µM (top dose mostly 36.5 µM), inactives show at the highest dose activity change, negative = inhibition, actives largely listed as inhibitors; calls by dose curve; tested in A549 cells; further: nearly all actives have a fitted effect of over 30% in size
Pf growth 96h: Primary qHTS for delayed death inhibitors of the malarial parasite plastid, 96 hour incubation | Potency, µM (series often up to 28.7 µM), for the others: at the highest dose activity change, negative = inhibition, hits mostly inhibitors | AID 504834, 2011 | P. falciparum luciferase reporter growth, 96 h | hit rate 6.9% among 320,000
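Two-generation exposure (96 h) targets delayed-death phenotype. Reporter parasites carrying integrated firefly luciferase, in red cells at 2% hematocrit and 0.05% parasitemia final, kept at 37 C, 5% CO2; luminescence loss indicates inhibition.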
AMA1 RON2 block: qHTS for Inhibitors of AMA1-RON; Towards Development of Antimalarial Drug Lead: Primary Screen; hit rate 0.2% among 360,000; AlphaScreen AMA1-biotinylated RON2 peptide binding; Plasmodium falciparum AMA1 (3D7) - RON2 peptide interaction; AID 720542, 2013; Potency, µM (series often up to 58.2 µM), inactives show top-dose activity change, negative = inhibition, most hits filed as inhibitors;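 further: 0% = vehicle wells and -100% = peptide control; nearly all actives have a fitted effect of over 45% in size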
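AMA1 (3D7) with his tag at 25 nM final met compounds first, then biotinylated RON2 peptide at 25 nM; detection used donor plus acceptor beads, 10 µg/mL apiece, read by AlphaScreen after 30 min at room temperature.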
Vaccinia mCherry: qHTS for Stage-Specific Inhibitors of Vaccinia Orthopoxvirus: mCherry Reporter Primary qHTS | Vaccinia virus mCherry reporter infection, fluorescence | Potency, µM (titrated, usually from 36.5 µM), for the others: at the highest dose activity change, negative = inhibition, most hits filed as inhibitors | hit rate 0.63% among 310,000 | AID 720579, 2013; calls by dose curve; tested in A549 cells; further: nearly all actives have a fitted effect of over 35% in size
Pf growth 48h: Primary qHTS for delayed death inhibitors of the malarial parasite plastid, 48 hour incubation | P. falciparum luciferase growth in erythrocytes, 48 h | Potency, µM (doses to about 28.7 µM), for inactives: top-dose activity change, negative = inhibition, actives largely listed as inhibitors | hit rate 5.9% among 310,000 | AID 504832, 2011
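Read-out is firefly luciferase luminescence from an integrated reporter in P. falciparum, so falling signal marks reduced parasite growth. Infected erythrocytes were at 2% hematocrit and 0.1% parasitemia (final) in Albumax-supplemented RPMI 1640.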
Starred values were filed as active, the others as inactive; i = inactive; ? = inconclusive; . = no result given; [ ] = another dose, or the depositor's remark. This is a sample that favours compounds with a hit; in the whole collection about 8.7% have one here. Unless noted, the call rests on the fitted dose curve; in most records, active means well fitted curve in the direction sought with a large enough effect; inconclusive means small, poorly fitted or top-dose-only effect, or another doubt; inactive means no such curve, though single readings can be large; an effect the other way counts as inactive or inconclusive. Unless noted, on the % scale 0 is the no-effect control and ±100 the full control effect; potency means the concentration at half of the fitted maximal effect.

SMILES	VACV Venus inh	Pf growth 96h	AMA1 RON2 block	Vaccinia mCherry	Pf growth 48h
Clc1cccc(CNc2ncnc3nc[nH]c23)c1	-19%	.	.	-23%	.
Cc1cc(C(=O)NC2CCCCC2C)c2ccccc2n1 (stereo not given)	.	?	12%	.	5%
CCOc1ccccc1-c1noc(CCC(=O)Nc2cccnc2)n1	9%	8.3µM*	4%	i	11%
CCCCN(CC)C(=O)c1cc2cc3ccc(OC)cc3nc2o1	.	5.2µM*	26%	.	12µM*
CCCS(=O)(=O)N1CCCC(C(=O)NCCN(CC)c2ccccc2)C1 (stereo not given)	-24%	13µM*	-2%	.	?
Cc1ccc(N2CC(NC(=O)c3ccc4c(c3)OCO4)CC2=O)cc1 (stereo not given)	-13%[7.34 µM]	.	.	-7%[7.34 µM]	.
Cc1cc(C)n(C(=O)CCC(=O)NCc2ccccc2)n1	1%	8%	-1%	-13%	-6%
CCN(CC)S(=O)(=O)c1ccc2oc(Nc3ccc(OC)cc3OC)nc2c1	-15%	10µM*	-9%	-22%	?
O=C(NCc1cccnc1)/C(=C/c1ccc(-c2cccc(Cl)c2)o1)S(=O)(=O)c1ccccc1	-17%	3.3µM*	14%	-10%	13µM*
C[C@H](N)CCP(=O)(O)O	-9%	.	.	i	.
O=C(NC1CC1)C1CCN(S(=O)(=O)c2ccc(Cl)cc2)CC1	0%	7%	-10%	i	1.7µM*
COc1cccc(C(N)CC(=O)O)c1 (stereo not given)	.	8.3µM*	.	.	15%
O=C1/C(=C\c2ccccc2)SC(=S)N1CCC(=O)N1CCCCC1CCO (stereo not given)	.	?	-5%	.	?
Cc1cccc(C)c1-n1ncc(C(=O)N2CCN(c3ccccn3)CC2)c1C1CCN(C(=O)OC(C)(C)C)CC1	-15%	.	.	-13%	.
Cc1ccc(NC(=O)CSc2nnc(C)c(=O)[nH]2)cc1	-12%	.	.	-6%	.
C=CC[C@H](CC(=O)N(CCO)Cc1ccccc1)C(=O)N[C@@H](COC(=O)[C@H](CC=C)CC(=O)OC(C)(C)C)Cc1c[nH]c2ccccc12	?	.	-18%	?	.
CCOC(=O)/C(C#N)=N/Nc1ccccc1C(=O)O	-11%	10µM*	6%	-16%	?
CCCCCOc1ccc(/C=C/C(=O)Nc2sc(C)c(C)c2C(=O)OCC)cc1OC	-19%	.	.	-7%	.
CC(=O)Nc1ccc(S(=O)(=O)N2CCN(CCN3CCOCC3)CC2)cc1Cl	.	15%	13%	.	2.1µM*
CCCCC(=O)NC(c1ccc(Cl)cc1Cl)c1ccc2cccnc2c1O (stereo not given)	?	15%	109%	?	1.9µM*
C(=Cc1c[nH]c2ccccc12)c1ccc2ccccc2n1	-10%	.	19%	0.71µM*	.
CCc1ccc(NC(=O)CSc2cn(CC(=O)N3CCOCC3)c3ccccc23)cc1	-12%	.	.	-18%	.
COc1ccc(/C=c2\[nH]c(=O)/c(=C/c3ccc(OC)cc3)[nH]c2=O)cc1	-2%	.	.	i	.
CC(C)OC(=O)c1c(NC(=O)C2CC=CCC2C(=O)O)sc2c1CCCCC2 (stereo not given)	-14%	9.3µM*	15%	-2%	-3%
Cc1csc2nc(COc3ccccc3NC(=O)c3ccccc3Cl)cc(=O)n12	-13%	.	.	-21%	.
SMILES	VACV Venus inh	Pf growth 96h	AMA1 RON2 block	Vaccinia mCherry	Pf growth 48h
CCCCN(CCCNC(=O)c1c(C)oc2nc[nH]c(=O)c12)Cc1ccccc1	-2%	.	.	-12%	.
O=[N+]([O-])c1ccc(C2CCCC/C2=N/OCc2ccccc2F)c([N+](=O)[O-])c1 (stereo not given)	-13%	?	?	.	?
CCCn1cc(SCC(=O)NC2CCCC2)c2ccccc21	-15%	?	-10%	-8%	9.3µM*
COC(=O)C1=CN(Cc2ccc(C)cc2)C=C(C(=O)OC)C1c1cc(OC)c(OC)c(OC)c1	.	?	46%	.	1.5µM*
NC(=O)c1nsc(C(=O)N(Cc2ccco2)C(C(=O)NC2CCCC2)c2ccc(O)cc2)c1N (stereo not given)	-4%	-8%	-7%	-10%	?
COc1ccc(CN2CCOc3ccc(CN4CCCCC4CO)cc3C2)c(OC)c1 (stereo not given)	-3%	.	.	-5%	.
O=C(NC1CC1)C1CCN(S(=O)(=O)c2cc(Cl)ccc2Cl)CC1	-14%	0.083µM*	-11%	i	-4%
CCOc1ccc(/C=C/c2nc(C#N)c(N(C)C)o2)cc1	-26%	.	.	?	.
CCOC(=O)C1CCCN(C(=O)c2ccccc2NC(=O)C2=C(C)OCCS2)C1 (stereo not given)	.	4.1µM*	4%	.	?
Cc1cccc(N2CCN(C(=O)Cn3c(=O)c4cccn4c4ccc(F)cc43)CC2)c1C	-15%	.	.	-14%	.
CC(C)Cn1c(SCC(=O)O)nnc1-c1cccc(S(=O)(=O)N2CCOCC2)c1	.	.	-3%	.	.
COc1ccccc1/C=N/n1c(N)c(S(=O)(=O)c2cccs2)c2nc3ccccc3nc21	.	.	3%	.	6.6µM*
CCc1ccc(CN(Cc2cccnc2)C(=O)/C=C/c2ccc(OC)cc2)cc1	-22%	?	-7%	-17%	8.3µM*
Cc1ccc(OCC(=O)Nc2nonc2-c2ccc(Br)cc2)cc1C	-9%	.	.	-15%	.
O=S(=O)(c1ccc(OCc2ccc(Br)cc2)cc1)N1CCOCC1	.	6.6µM*	-10%	.	-26%
COc1ccc(-c2cc(C(=O)Nc3ccccc3SC)no2)cc1	.	0%	-1%	.	25%
COc1cc(CCC(=O)NCc2ccc3c(c2)CCN3C(=O)c2cccc(C)c2)cc(OC)c1OC	-7%	.	.	-16%	.
O=C(Cn1c(-c2cccs2)cc2cc(Cl)ccc21)N1CCN(c2ccccc2)CC1	-4%	.	.	-7%	.
CN(CCc1ccccc1)c1cc2c(c3c1ccn3C)C1CCC2C1 (stereo not given)	6%	.	16µM*	27%	.
Cc1cccc(Cn2c(SCc3ccc(C(=O)NCc4ccccc4F)cc3)nc3ccncc32)c1	-22%	.	.	?	.
OC1(c2ccc(F)cc2)CSC(=Nc2cccnc2)N1Cc1ccco1 (stereo not given)	-6%	2.3µM*	-2%	-7%	5.9µM*
COc1ccc(C2CC(c3ccc4ccccc4c3)=NN2C(=O)CN2CCC(C(N)=O)CC2)cc1 (stereo not given)	-24%	?	-11%	-12%	?
COc1cccc(C(=O)C2CCCN(C(=O)c3cccc(C#CC(C)(C)O)c3)C2)c1 (stereo not given)	-5%	12µM*	-4%	-20%	?
CCCCCCSc1nnc(-c2cnn(-c3ccccc3)c2-n2cccc2)n1C	10µM*	.	?	10µM*	-29%
O=C(/C=C/c1ccc(Br)cc1)NC1CCCCCC1	.	160%	-1%	.	120%
Cc1ccc(N(CC(=O)NCCc2ccccc2C)S(=O)(=O)N(C)C)cc1	-5%	.	.	-2%	.
Cc1c(C(=O)N2CCC(C)CC2)c(S(=O)(=O)NCc2ccc(Cl)cc2)c(C)n1C	-8%	.	.	-8%	.
